A short description of test [1]: qHTS Assay for Identification of Small Molecule Agonists for Hypoxia Response Element Signaling Pathway (AID 914; active = well fitted activation curve with a large enough effect in the signal ratio, with a control signal flat, not every such curve was filed as active; the % refers to the signal ratio; note: % of control where 0% means no effect). As to conditions: ME-180 (cervical carcinoma) HRE-bla reporter, beta-lactamase ratio, CoCl2, 17 h; hits give high values. The method in brief:
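In Opti-MEM containing 0.5% dialyzed FBS and 10 mM HEPES, ME-180 HRE-bla cells received a compound titration and EC50 CoCl2. They were incubated 17 hours, then CCF4-loaded 2.5 hours at room temperature before ratio reading.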

A short description of test [2]: qHTS Assay for Identification of Small Molecule Agonists for Thrombopoietin (TPO) Signaling Pathway (AID 917). Note: potency is the fitted concentration of half-maximal effect. As to conditions: TPO signaling pathway reporter cells, agonist qHTS, stimulated with TPO at its EC50; series mostly up to 38.5 µM. The method in brief:
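Human TPO receptor–transfected Ba/F3 cells (murine, IL-3-dependent) in IL-3-deficient medium; compounds plus TPO at EC50, 26 pM final; 24 hrs, 37 C; GpIIb-luciferase luminescence after 10 min RT detection.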

Test [3] has as its target Muscarinic acetylcholine receptor M1 (Rattus norvegicus) (UniProt P08482). In words: qHTS Assay for Antagonists of Acetylcholine Muscarinic M1 Receptor: Measurement of IP-One Response (AID 944). Note: nearly all actives have a fitted effect of over 75% in size. As to conditions: CHO-M1 cells, IP-One HTRF, antagonist mode; series mostly up to 46.1 µM. The method in brief: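 Read-out: HTRF competition between d2-IP1 and Eu-cryptate anti-IP1 antibody, emission 620 and 665 nm. Stimulus was carbachol, EC80 (200 nM), for 30 min in M1-CHO cells (rat receptor), after 10 min compound pre-treatment.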

Test [4] concerns the target Pyruvate kinase (Leishmania mexicana) (UniProt Q27686). In words: qHTS Validation Assay for Inhibitors of Leishmania Mexicana Pyruvate Kinase (AID 945). Note: potency is the fitted concentration of half-maximal effect. To be noted: purified L. mexicana pyruvate kinase, enzyme activity, E451W mutant enzyme; series mostly up to 57.5 µM. The method in brief: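 An endpoint luciferase assay: 0.2 nM LmPYK E451W turns over 0.5 mM PEP with 0.1 mM ADP for 1 h at room temperature, pH 7.2, before PKLight addition. Values are normalized to DMSO-only wells.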

Test [5] can be described thus: Confirmation and Secondary Assay for Modulators of Hemoglobin Beta Chain Splicing at IVS2 705 locus (AID 930).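 Note: HeLa cells stably expressing the EGFP-705 splicing reporter; GFP fluorescence per well restored by corrected splicing of the IVS2-705 intron in EGFP; % of control where 0% means no effect.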 To be noted: HeLa EGFP-705 splicing reporter, GFP fluorescence, 48 h; series mostly up to 46.1 µM. The method in brief: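 Per-well GFP, captured at 1 x 8 µm resolution with 488 nm excitation, served as the read-out for HeLa EGFP-705 cells incubated 2 days with test compound versus DMSO.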

Test [6] can be described thus: Cell Viability - LYMP2-001 (AID 921).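 Note: cells exposed to compound for 24 h at 37 °C; 0% = DMSO only and full inhibition = tetraoctylammonium bromide control wells; nearly all actives have a fitted effect of over 70% in size.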 As to conditions: LYMP2-001 lymphoblastoid cell viability; series mostly up to 92.2 µM. The method in brief: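 A lymphoblastoid cell line of human origin was treated with library compounds across a concentration series for 24 hours, and viable cell number was estimated from ATP-driven luciferase light output. Hill modeling gave AC50.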

The nature of test [7]: MultiTox-Fluor Cytotoxicity Assay - LYMP1-001 - Dead Cells (AID 946). As to conditions: LYMP1-001 lymphoblastoid cells, dead-cell protease fluorescence; series mostly up to 92.2 µM. The method in brief: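 Cytotoxicity as increased dead-cell protease fluorescence (bis-AAF-R110, 485/520 nm), read 60 min after MultiTox-Fluor reagent. Human lymphoblastoid line exposed 16 h; Hill-fitted AC50, with DMSO as 0% and 15 uM tetraoctylammonium bromide as 100%.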

A short description of test [8]: qHTS Assay for Identification of Small Molecule Antagonists for Thrombopoietin (TPO) Signaling Pathway (AID 918). Note: potency is the fitted concentration of half-maximal effect; nearly all actives have a fitted effect of over 60% in size. As to conditions: TPO-dependent cell signaling reporter, antagonist mode. The protocol: NIH Molecular Libraries Screening Centers Network [MLSCN]
NIH Chemical Genomics Center [NCGC]
The thrombopoietin (TPO) signaling pathway was assayed in murine Ba/F3 cells stably transfected with the human TPO receptor and a luciferase reporter gene controlled by the Glycoprotein IIb promoter (provided by Axxam). BaF3 cells are an IL-3-dependent pro B cell line that upon TPO stimulation, undergo cell division and induce the megakaryocyte marker, Glycoprotein IIb. The assay was screened at the EC50 of TPO (26 pM) to identify inhibitors of the pathway.
NCGC Assay Protocol Summary:
Cells were maintained at 37 C and 5% CO2in RPMI with 10% fetal bovine serum, 0.5 ng/mL murine IL-3, 100U/ml penicillin and 100 ug/ml streptomycin. Prior to plating, cells were incubated overnight in medium without IL-3. Cells were plated at 250 cells/5uL/well into white solid 1536-well plates, 23 nL of compounds were delivered by a pin tool, and 1 uL of TPO (26 pM final concentration in IL-3 deficient medium) was added. Following 24 hrs of incubation at 37 C and 5% CO2, 4 uL of Steadylite detector mix (PerkinElmer) was added, the plates incubated at room temperature for 10 min and luminescence was measured for 10 s and 2X binning by a ViewLux detector (Perkin Elmer).
(In qHTS, concentration-response curves come from the screen itself.)

Test [9] can be described thus: MultiTox-Fluor Cytotoxicity Assay - LYMP1-001 - Live Cells (AID 947).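 Note: 0% = DMSO only and full inhibition = tetraoctylammonium bromide control.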 As to conditions: LYMP1-001 lymphoblastoid cells, live-cell protease fluorescence viability; series mostly up to 92.2 µM.
The target in test [10] is Muscarinic acetylcholine receptor M1 (Rattus norvegicus) (UniProt P08482). The experiment in a line: qHTS Assay for Antagonists of Acetylcholine Muscarinic M1 Receptor: Kinetic Measurement of Intracellular Calcium Response (AID 943).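 Note: Fluo-4 calcium signal as peak divided by basal fluorescence over 4 min; nearly all actives have a fitted effect of over 75% in size.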 As to conditions: M1-expressing cells, kinetic intracellular calcium fluorescence; series mostly up to 35.3 µM. The method in brief:
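Read-out: peak over basal Fluo-4 fluorescence, kinetic at 1 Hz for 4 min after EC80 carbachol (100 nM final). Rat M1-CHO cells, dye loaded 1 h at 37C, compound added 10 min before agonist.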

Molecules are shown by their SMILES. Values without a mark were called inactive. Inconclusive results are not listed. Activity calls are given as the source filed them. Unless noted, calls come from the whole dose curve; as a rule, active = well fitted curve in the direction sought with a large enough effect; inconclusive = small, poorly fitted or top-dose-only effect, or another doubt; inactive = no such curve, though single readings can be large; an effect the other way counts as inactive or inconclusive.

Chain of Pyruvate kinase (Leishmania mexicana) (Q27686 2-499 E452W): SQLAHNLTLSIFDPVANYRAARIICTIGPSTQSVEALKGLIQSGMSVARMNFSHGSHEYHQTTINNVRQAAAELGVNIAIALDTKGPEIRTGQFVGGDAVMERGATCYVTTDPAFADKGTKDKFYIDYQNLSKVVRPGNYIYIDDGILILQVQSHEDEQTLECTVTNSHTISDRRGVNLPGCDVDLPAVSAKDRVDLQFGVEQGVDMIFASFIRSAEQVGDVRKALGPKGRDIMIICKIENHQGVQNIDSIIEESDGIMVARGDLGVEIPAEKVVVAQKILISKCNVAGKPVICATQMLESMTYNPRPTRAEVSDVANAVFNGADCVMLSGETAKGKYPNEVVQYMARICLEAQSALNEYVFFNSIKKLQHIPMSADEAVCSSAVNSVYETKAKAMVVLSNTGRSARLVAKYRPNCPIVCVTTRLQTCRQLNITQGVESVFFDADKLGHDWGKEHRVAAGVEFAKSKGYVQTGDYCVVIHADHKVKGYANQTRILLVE
Chain of Muscarinic acetylcholine receptor M1 (Rattus norvegicus) (P08482 whole entry, looked up): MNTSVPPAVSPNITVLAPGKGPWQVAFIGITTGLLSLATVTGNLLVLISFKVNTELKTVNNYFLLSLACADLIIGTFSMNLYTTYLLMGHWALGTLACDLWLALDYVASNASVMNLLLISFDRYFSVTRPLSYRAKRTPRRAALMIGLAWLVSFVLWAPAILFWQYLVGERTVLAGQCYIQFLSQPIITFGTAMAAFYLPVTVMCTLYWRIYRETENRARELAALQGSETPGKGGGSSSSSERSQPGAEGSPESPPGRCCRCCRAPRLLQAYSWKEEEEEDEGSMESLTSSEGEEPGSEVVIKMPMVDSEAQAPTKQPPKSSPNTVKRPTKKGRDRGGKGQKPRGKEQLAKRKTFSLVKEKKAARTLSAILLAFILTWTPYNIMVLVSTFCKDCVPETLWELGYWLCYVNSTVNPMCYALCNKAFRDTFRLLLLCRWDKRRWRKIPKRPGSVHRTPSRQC

For the compound `Cn1c(=O)c2c(ncn2C)n(C)c1=O`, in [1], the activation is -1.38%.
Take `NC(=O)OCC(COC(N)=O)c1ccccc1`: the Potency entry in test [2], in [3] and in [4] was “inactive” each time.
As for `CN1CCN(C2=Nc3cc(Cl)ccc3Nc3ccccc32)CC1`, the Potency result in test [2] and in test [4] was “inactive” in each case. For the same compound, in [5], the call was inactive.
On to `Cc1ccc(-c2cc(C(F)(F)F)nn2-c2ccc(S(N)(=O)=O)cc2)cc1`, for which the compound was called inactive in test [6] and in test [5]. Also, the Potency result in test [7] is “inactive”.
As to `Fc1ccc([C@@H]2CCNC[C@H]2COc2ccc3c(c2)OCO3)cc1`, in [8], the Potency is 12.6 µM (active). In addition, the Potency entry in test [4] was “inactive”.
Turning to `C[C@](N)(Cc1ccc(O)c(O)c1)C(=O)O`, the Potency entry in [2] and in test [4] was “inactive” in each case.
Regarding `O=C(Nc1ccc([N+](=O)[O-])cc1Cl)c1cc(Cl)ccc1O`, the figures for the Potency in test [2] and in test [4] were 0.1 µM (active) and 2.51 µM (active), respectively. The result in test [5] was inactive.
Take `Clc1ccc2c(c1)C(N1CCNCC1)=Nc1ccccc1O2`: the Potency in test [8] was 10 µM (active). For the same compound, the compound was classed as inactive in [5]. Further, the Potency result in test [4] was “inactive”.
For the compound `O=c1[nH]cc(F)c(=O)[nH]1`, the compound was called inactive in test [6], in [5] and in test [9]. Further, the Potency result in test [4] and in test [7] was “inactive” each time.
Take `Nc1nc2c(ncn2COC(CO)CO)c(=O)[nH]1`: the Potency entry in test [2] and in test [4] was “inactive” each time.
For `Cn1ccc2cc3c(cc21)CCN3C(=O)Nc1cccnc1`, the Potency in test [2] is 1 µM (active); in test [4], 7.94 µM (active). Also, the Potency entry in [10] is “inactive”.
On to `COc1ccc2c(c1)c(CC(=O)O)c(C)n2C(=O)c1ccc(Cl)cc1`, for which the Potency result in test [2] and in test [7] was “inactive” throughout. For the same compound, the compound was classed as inactive in [5] and in test [9].
Turning to `Cc1cc(C(C)(C)C)c(O)c(C)c1CC1=NCCN1`, the Potency result in [2] and in test [4] was “inactive” throughout. Also, the compound was called inactive in [5].
Turning to `Nc1nnc(-c2cccc(Cl)c2Cl)c(N)n1`, the Potency entry in [2] and in test [4] was “inactive” throughout.
Turning to `CCOC(=O)Nc1ccc(NCc2ccc(F)cc2)nc1N`, the Potency result in [2], in [10], in test [3] and in [4] was “inactive” throughout.
With `Clc1ccccc1C(c1ccccc1)(c1ccccc1)n1ccnc1`, in test [8], the Potency was 12.6 µM (active). Moreover, the compound was classed as inactive in [5]. Also, the Potency entry in test [4] is “inactive”.
With `CC[N+](CC)(CC)CCOc1cccc(OCC[N+](CC)(CC)CC)c1OCC[N+](CC)(CC)CC`, the Potency result in test [2] and in [4] was “inactive” each time.
With `COc1nc(C)nc(Cl)c1NC1=NCCN1`, the Potency entry in test [2] and in test [4] was “inactive” in each case.
Regarding `CC(C)NCC(O)c1ccc(O)c(O)c1` (stereo unspecified), the compound was classed as inactive in test [6], in test [5] and in [9]. Further, in test [7], the Potency entry is “inactive”.
As for `Cc1cnc(C(=O)NCCc2ccc(S(=O)(=O)NC(=O)NC3CCCCC3)cc2)cn1`, the Potency entry in [2] and in test [4] was “inactive” each time.
Consider `CN1CCC(=C2c3ccccc3C=Cc3ccccc32)CC1`, for which the Potency result in [2] and in [4] was “inactive” each time.
In the case of `O=C(c1ccc(OCCN2CCCCC2)cc1)c1c(-c2ccc(O)cc2)sc2cc(O)ccc12`, the Potency in [8] was 15.8 µM (active). Besides, the Potency entry in test [4] is “inactive”.
In the case of `CN(Cc1cnc2nc(N)nc(N)c2n1)c1ccc(C(=O)N[C@@H](CCC(=O)O)C(=O)O)cc1`, the Potency entry in [2] and in [4] was “inactive” throughout.
`COc1ccc(C2CNC(=O)C2)cc1OC1CCCC1` (stereo unspecified): the Potency entry in test [2], in [10], in test [3] and in test [4] was “inactive” in each case.

These data come from PubChem BioAssay (NCATS).
